Screening results from PubChem.
In the library only some 12% were active in any assay of this set; here they are far more common.
BAZ2B inh = blocks human BAZ2B | Q9UIF8 | AlphaScreen BAZ2B-H3K14Ac peptide displacement | Potency, µM (titrated, usually from 114 µM), for inactives: at the highest dose activity change, negative = inhibition, hits mostly inhibitors | hit rate 4.4% among 360,000; note: potency is the fitted concentration of half-maximal effect; % is set by controls: 0 for no effect and ±100 for the full control effect; nearly all actives have a fitted effect of over 60% in size
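AlphaScreen displacement of biotin-H3(5-23)K14Ac peptide (50 nM final) from BAZ2B (50 nM final) in PBS pH 7.4, 0.01% Tween-20; complex preformed 30 min RT, then compounds (top 110 uM) 30 min RT, beads 20 min dark.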
G9a block = blocks human histone lysine methyltransferase G9a. Q96KQ7. G9a H3K9 monomethylation, AlphaScreen, 2 h. Potency, µM (titrated, usually from 102 µM), for the others: top-dose activity, negative = inhibition, most hits filed as inhibitors. hit rate 8.8% among 350,000; note: potency is the fitted concentration of half-maximal effect; % is set by controls: 0 for no effect and ±100 for the full control effect; nearly all actives have a fitted effect of over 75% in size
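Chemiluminescent proximity detection of H3K9 monomethylation, read after 10 min bead incubation in the dark. Reaction: 20 nM G9a, 500 nM biotin-H3K9 peptide, 20 uM SAM cofactor, 2 h, room temperature, following 15 min enzyme-compound preincubation.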
PLK1 PBD block = inhibitors of human PLK1 polo-box domain binding; AID 720504; Potency, µM, for inactives: max response, negative = inhibition, hits mostly inhibitors; P53350; Plk1 PBD binding of FITC phosphopeptide, fluorescence polarization; hit rate 2.8% among 360,000; note: potency is the fitted concentration of half-maximal effect; series mostly up to about 57 µM; % is set by controls: 0 for no effect and ±100 for the full control effect; nearly all actives have a fitted effect of over 65% in size
PI5P4Ka inh = inhibitors of human PI5P4K alpha; P48426; max response, %; PI5P4Kalpha enzyme, ADP-Glo luminescence, 60 min; hits give low values; AID 652105; hit rate 1.2% among 330,000; active = max response of -50% or lower; inconclusive = between -30% and -50%; inactive = -30% or higher; note: value at the top dose of about 77 µM; % is set by controls: 0 for no effect and ±100 for the full control effect
Target sequence (P48426 whole entry, looked up): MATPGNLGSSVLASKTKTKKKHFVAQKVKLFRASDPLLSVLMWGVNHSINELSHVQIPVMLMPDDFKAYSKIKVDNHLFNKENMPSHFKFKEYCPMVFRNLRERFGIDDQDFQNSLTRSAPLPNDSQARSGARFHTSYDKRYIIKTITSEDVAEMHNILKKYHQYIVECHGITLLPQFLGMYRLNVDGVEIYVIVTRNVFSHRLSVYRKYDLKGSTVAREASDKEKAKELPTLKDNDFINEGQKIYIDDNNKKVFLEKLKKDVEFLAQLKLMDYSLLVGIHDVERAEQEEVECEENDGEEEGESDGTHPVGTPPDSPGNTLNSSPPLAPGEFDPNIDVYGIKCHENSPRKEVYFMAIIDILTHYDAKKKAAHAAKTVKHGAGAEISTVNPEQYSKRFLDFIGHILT
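Human PI5P4Kalpha with substrate in 0.038 M HEPES pH 7.4, 0.28 mM EGTA, 0.1% CHAPS, 5% DMSO; reaction started with 5 microM ATP (final), 60 min at room temperature. ADP formed read by ADP-Glo luminescence.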
HP1b chromo inh = inhibitors of HP1-beta chromodomain binding to methylated histone tails; P83916; AlphaScreen HP1-beta / biotin-H3K9me3 peptide binding; Potency, µM (titrated, usually from 114 µM), for the others: at the top dose activity change, negative = inhibition, most hits filed as inhibitors; hit rate 0.56% among 390,000; AID 540317; note: potency is the fitted concentration of half-maximal effect; nearly all actives have a fitted effect of over 70% in size
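Compound inhibition of the preformed complex between 50 nM HP1-beta and 50 nM biotinylated H3K9me3 peptide was read by AlphaScreen. Buffer was PBS pH 7.4 with 0.01% Tween-20. Incubations ran 30 min at room temperature, with 10 ug/mL donor/acceptor beads.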
JMJD2A Tudor = JMJD2A Tudor domain (human) inhibition; AlphaScreen JMJD2A-Tudor / H3K4me3 peptide binding; Potency, µM (highest dose often 114 µM), for inactives: at the top dose activity change, negative = inhibition, most hits filed as inhibitors; hit rate 4.4% among 390,000; AID 504339; note: potency is the fitted concentration of half-maximal effect; % is set by controls: 0 for no effect and ±100 for the full control effect; nearly all actives have a fitted effect of over 50% in size
* = called active by the depositor; ? = inconclusive; nt = no result given; [ ] = dose if it differs, or a comment. Unless noted, calls come from the whole dose curve; as a rule, active = well fitted curve in the direction sought with a large enough effect; inconclusive = small, poorly fitted or top-dose-only effect, or another doubt; inactive = no such curve, though single readings can be large; an effect the other way counts as inactive or inconclusive.

SMILES	BAZ2B inh	G9a block	PLK1 PBD block	PI5P4Ka inh	HP1b chromo inh	JMJD2A Tudor
Nc1nn(-c2ccccc2)c(N)c1N=Nc1ccccc1	40µM*	?	-13%	121	?	?
CCCn1cnnc1CNC(=O)[C@H]1O[C@@H](n2ccc(=O)[nH]c2=O)[C@H](O)[C@@H]1O	nt	nt	1%	0	nt	nt
COc1ccc(-c2nnc(SCC(=O)NC3CC3)o2)c(OC)c1	8%	-33%	-12%	-7	17%	-4%
CCN(CC)CCn1c2ccccc2c(=O)c2c(O)ccc(O)c21	nt	nt	?	-13	40µM*	45µM*
O=[N+]([O-])c1cccc(NC(=S)N2CCCC2)c1	-13%	nt	1%	3	50%	-9%
COc1ccc(N2CCN(S(=O)(=O)c3ccc(-c4ccno4)cc3OC)CC2)cc1	22µM*	10µM*	nt	nt	-6%	?
NS(=O)(=O)c1ccc(N/C=C\C(=O)c2ccc(F)cc2)cc1	-13%	5%	-6%	0	12%	-4%
CCN(Cc1cnn(C)c1)C(=O)c1ccc2nc(Cc3cccc(Cl)c3)oc2c1	-20%	-1%	-4%	2	26%	-3%
Cc1ccc(NS(=O)(=O)c2cc(NC(=O)c3ccc4c(c3)NC(=O)CS4)ccc2Cl)c(C)c1	-38%	2.8µM*	6µM*	?	?	-35%
CCc1cc2c(=O)n(CCCOC)c(SCC(=O)Nc3oc(C)c4c(C)n[nH]c(=O)c34)nc2s1	5%	56µM*	-5%	1	30%	-10%
CCOc1cc(C(=O)Nc2ccc(-c3nc4cc(Cl)ccc4o3)cc2)cc(OCC)c1OCC	2%	7%[59 µM]	nt	nt	23%	1%
Cc1ccc(NC(=S)NCC2CCCO2)cc1 (configuration not stated)	-8%	-5%	-7%	2	33%	-18%
CCn1c(C(=O)NCc2ccc(F)cc2)cc2oc3ccccc3c21	1%	1%[59 µM]	nt	nt	21%	-33%
CN(Cc1ccccc1)C(=O)C1CCN(S(=O)(=O)c2cccc3nsnc23)CC1	-21%	0%[59 µM]	3.4µM*	2	1%	14µM*
CCCCC(CC(O)COCCC)C(=O)NN (configuration not stated)	-2%	-3%	-8%	-7	35%	0%
O=C(COc1ccc(F)cc1)Nc1ccc(S(=O)(=O)N(Cc2ccccc2)c2ccccc2)cc1	11%	36%[59 µM]	nt	nt	78%	-10%
Cc1cc(N2CCN(c3ncccn3)CC2)nc2c(C)cccc12	70%	33%	3%	28	59%	13%
CN(C)/C=N/c1nc2nccc(-c3ccccc3)n2n1	5%	18%	27µM*	-12	-8%	-5%[11.4 µM]
COc1ccc(S(=O)(=O)Oc2cccc(/C=N/N=C3/NC(=O)C(CC(=O)O)S3)c2)cc1 (configuration not stated)	?	nt	-6%	-8	45%	12%
O=C(O)c1cc(=O)c2cccc(O)c2[nH]1	nt	-33%[2.33 µM]	nt	nt	49%	28µM*
Cc1ccc(OCCN2C(=O)S/C(=C\c3ccc(C)o3)C2=O)cc1	?	32µM*	8%	-13	10%	-11%
O=[N+]([O-])c1ccc(S(=O)(=O)N2CCN(Cc3ccco3)CC2)cc1	20µM*	?	-23%	-1	22µM*	8.9µM*
CC(=O)Nc1ccc(NC(=O)c2cc(CN3CCCC3)on2)cc1	-10%	8%[59 µM]	nt	nt	28%	-13%
C#CCOCCOCCOCCNc1nc(N2CCN(C(=O)Cn3cc(CCCN=C(N)N)nn3)CC2)nc(N2CCN(C(=O)[C@H](CCCCN)n3cc(CCC(=O)O)nn3)CC2)n1	-9%	-8%[2.33 µM]	-1%	-7	23%	-4%
CN(Cc1ccccc1)c1ccc(-c2nc(-c3ccccn3)no2)cc1[N+](=O)[O-]	4%	?	nt	nt	40%	6%
